In all, about 5,500 compounds went through this assay and about 2,000 (36%) were called active. About 18% were inconclusive and are not listed. No stated cut-off is given here; in the data, active means normalized growth mostly below about 0.91 (no sharp cut-off); inconclusive means no clear call, values can overlap the other calls; inactive means mostly above about 0.92. The list shows a part of the results.
Test: chemical genetic growth profiling, strain panel (AID 1159580);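 further: tested at 20 µM; growth read once vehicle control cultures reached saturation at 30 °C; 1 = growth at the plate median or of vehicle wells; lower values mean less growth of the strain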
Conditions: S. cerevisiae deletion strains, growth OD
[1] = locus YAL013W, strain DEP1, active compounds read low
[2] = locus YDL101C, strain DUN1, active compounds read low
[3] = locus YDR150W, strain NUM1, active compounds read low
[4] = locus YHR030C, strain SLT2, active compounds read low
[5] = locus YJR075W, strain HOC1, active compounds read low
[6] = locus YMR307W, strain GAS1, active compounds read low
[7] = locus YPL241C, strain CIN2, active compounds read low

With `COc1cc(C2Nc3cccc4cccc(c34)N2)cc(OC)c1OC` the normalized growth [1] was 0.962 (inactive), the normalized growth (locus YBR229C, strain ROT2, active compounds read low) was 1.01 (inactive) and the normalized growth (locus YCL061C, strain MRC1, active compounds read low) was 1.02 (inactive). The normalized growth [2] was 1.05 (inactive), the normalized growth (locus YDL134C, strain PPH21, active compounds read low) was 0.985 (inactive) and the normalized growth [3] was 1.04 (inactive). The normalized growth (locus YEL061C, strain CIN8, active compounds read low) was 0.925 (inactive), the normalized growth (locus YGR078C, strain PAC10, active compounds read low) was 1.02 (inactive) and the normalized growth [4] was 0.729 (inactive). For the same compound, the normalized growth (locus YHR087W, strain rtc3, active compounds read low) was 1.01 (inactive), the normalized growth (locus YJL187C, strain SWE1, active compounds read low) was 0.992 (inactive) and the normalized growth (locus YJR043C, strain POL32, active compounds read low) was 1.01 (inactive). For the same compound, the normalized growth [5] was 1.07 (inactive), the normalized growth (locus YLR039C, strain RIC1, active compounds read low) was 0.751 (active) and the normalized growth (locus YLR058C, strain SHM2 (second series), active compounds read low) was 1 (inactive). The normalized growth (locus YLR085C, strain ARP6, active compounds read low) was 0.881 (inactive), the normalized growth (locus YLR262C, strain YPT6, active compounds read low) was 0.808 (active) and the normalized growth (locus YML094W, strain GIM5, active compounds read low) was 0.883 (inactive). For the same compound, the normalized growth (locus YMR219W, strain ESC1, active compounds read low) was 1 (inactive), the normalized growth (locus YMR263W, strain SAP30, active compounds read low) was 0.996 (inactive) and the normalized growth [6] was 0.661 (active). The normalized growth (locus YNL153C, strain GIM3, active compounds read low) was 1.02 (inactive), the normalized growth (locus YNL298W, strain CLA4 (second series), active compounds read low) was 0.877 (inactive) and the normalized growth (locus YNL322C, strain KRE1, active compounds read low) was 1 (inactive). The normalized growth (locus YNR030W, strain Alg12, active compounds read low) was 0.736 (active), the normalized growth (locus YPL055C, strain LGE1, active compounds read low) was 0.945 (inactive) and the normalized growth [7] was 0.403 (active). The normalized growth (locus YPR135W, strain CTF4, active compounds read low) was 0.952 (inactive).
With `COc1ccc(NC(=O)/C=C/c2ccc(Cl)cc2)cc1` the normalized growth [1] was 0.992 (inactive), the normalized growth (locus YAL040C, strain CLN3, active compounds read low) was 0.958 (inactive) and the normalized growth (locus YCL061C, strain MRC1 (second series), active compounds read low) was 1 (inactive). For the same compound, the normalized growth [3] was 1 (inactive), the normalized growth (locus YDR363W, strain ESC2, active compounds read low) was 1.01 (inactive) and the normalized growth (locus YER002W, strain NOP16, active compounds read low) was 0.956 (inactive). For the same compound, the normalized growth (locus YGR229C, strain SMI1, active compounds read low) was 0.986 (inactive), the normalized growth [5] was 0.98 (inactive) and the normalized growth [6] was 1.02 (inactive). The normalized growth (locus YNL175C, strain NOP13, active compounds read low) was 0.966 (inactive), the normalized growth (locus YNL197C, strain WHI3, active compounds read low) was 0.977 (inactive) and the normalized growth (locus YNL224C, strain SQS1, active compounds read low) was 1 (inactive). For the same compound, the normalized growth (locus YOR083W, strain WHI5 (second series), active compounds read low) was 0.961 (inactive) and the normalized growth [7] was 1.01 (inactive).
With `O=C(/C=C/c1ccc(Cl)cc1)Nc1cccc(Cl)c1` the normalized growth (locus YAR019C, strain CDC15, active compounds read low) was 0.958 (inactive), the normalized growth (locus YBL105C, strain PKC1, active compounds read low) was 0.948 (inactive) and the normalized growth (locus YBR135W, strain CKS1, active compounds read low) was 0.961 (inactive). For the same compound, the normalized growth (locus YBR136W, strain MEC1, active compounds read low) was 0.961 (inactive), the normalized growth (locus YBR160W, strain CDC28, active compounds read low) was 0.961 (inactive) and the normalized growth (locus YDL017W, strain CDC7, active compounds read low) was 0.949 (inactive). The normalized growth (locus YDL028C, strain MPS1, active compounds read low) was 0.951 (inactive), the normalized growth [2] was 0.973 (inactive) and the normalized growth (locus YDL108W, strain KIN28, active compounds read low) was 0.961 (inactive). For the same compound, the normalized growth (locus YDL132W, strain cdc53, active compounds read low) was 0.962 (inactive), the normalized growth (locus YDL214C, strain PRR2, active compounds read low) was 0.88 (inactive) and the normalized growth (locus YDR052C, strain DBF4, active compounds read low) was 0.952 (inactive). For the same compound, the normalized growth (locus YDR054C, strain cdc34, active compounds read low) was 0.958 (inactive), the normalized growth (locus YDR226W, strain ADK1, active compounds read low) was 0.95 (inactive) and the normalized growth (locus YDR477W, strain SNF1, active compounds read low) was 0.838 (inactive). The normalized growth (locus YER123W, strain YCK3, active compounds read low) was 0.631 (inactive), the normalized growth (locus YER133W, strain GLC7, active compounds read low) was 0.831 (inactive) and the normalized growth (locus YFL009W, strain cdc4, active compounds read low) was 0.963 (inactive). For the same compound, the normalized growth (locus YFL029C, strain CAK1, active compounds read low) was 0.949 (inactive), the normalized growth (locus YFR003C, strain YPI1, active compounds read low) was 0.953 (inactive) and the normalized growth (locus YFR019W, strain FAB1, active compounds read low) was 0.936 (inactive). The normalized growth (locus YFR028C, strain CDC14, active compounds read low) was 0.968 (inactive), the normalized growth (locus YGR040W, strain KSS1, active compounds read low) was 0.816 (inactive) and the normalized growth (locus YGR052W, strain FMP48, active compounds read low) was 0.819 (inactive). The normalized growth (locus YGR092W, strain DBF2, active compounds read low) was 0.485 (inactive), the normalized growth [4] was 0.846 (active) and the normalized growth (locus YHR079C, strain IRE1, active compounds read low) was 0.853 (inactive). For the same compound, the normalized growth (locus YHR082C, strain KSP1, active compounds read low) was 0.875 (inactive), the normalized growth (locus YHR205W, strain SCH9, active compounds read low) was 0.744 (inactive) and the normalized growth (locus YIL147C, strain SLN1, active compounds read low) was 0.96 (inactive). The normalized growth (locus YJL095W, strain BCK1, active compounds read low) was 0.754 (inactive), the normalized growth (locus YJL128C, strain PBS2, active compounds read low) was 0.919 (inactive) and the normalized growth (locus YJL157C, strain FAR1, active compounds read low) was 0.889 (inactive). For the same compound, the normalized growth (locus YJR016C, strain ILV3, active compounds read low) was 0.965 (inactive), the normalized growth (locus YJR066W, strain TOR1 (second series), active compounds read low) was 0.877 (inactive) and the normalized growth (locus YJR066W, strain TOR1, active compounds read low) was 0.831 (inactive). The normalized growth (locus YKL048C, strain ELM1, active compounds read low) was 0.895 (inactive), the normalized growth (locus YKL067W, strain YNK1, active compounds read low) was 0.876 (inactive) and the normalized growth (locus YKL101W, strain HSL1, active compounds read low) was 0.872 (inactive). The normalized growth (locus YKL193C, strain SDS22, active compounds read low) was 0.956 (inactive), the normalized growth (locus YKL203C, strain TOR2, active compounds read low) was 0.881 (inactive) and the normalized growth (locus YLR113W, strain HOG1, active compounds read low) was 0.816 (active). For the same compound, the normalized growth (locus YLR133W, strain CKI1, active compounds read low) was 0.864 (inactive), the normalized growth (locus YLR403W, strain SFP1, active compounds read low) was 0.774 (inactive) and the normalized growth (locus YML070W, strain DAK1, active compounds read low) was 0.798 (inactive). For the same compound, the normalized growth (locus YMR001C, strain CDC5, active compounds read low) was 0.96 (inactive), the normalized growth (locus YMR205C, strain PFK2 (second series), active compounds read low) was 0.886 (inactive) and the normalized growth (locus YMR277W, strain FCP1, active compounds read low) was 0.957 (inactive). The normalized growth (locus YNL006W, strain LST8, active compounds read low) was 0.971 (inactive), the normalized growth (locus YNL020C, strain ARK1, active compounds read low) was 0.883 (inactive) and the normalized growth (locus YNL161W, strain CBK1, active compounds read low) was 0.965 (inactive). For the same compound, the normalized growth (locus YNL183C, strain NPR1, active compounds read low) was 0.796 (inactive), the normalized growth (locus YNL207W, strain RIO2, active compounds read low) was 0.948 (inactive) and the normalized growth (locus YNL222W, strain SSU72, active compounds read low) was 0.961 (inactive). The normalized growth (locus YNL307C, strain MCK1 (second series), active compounds read low) was 0.699 (inactive), the normalized growth (locus YOL078W, strain AVO1, active compounds read low) was 0.938 (inactive) and the normalized growth (locus YOL136C, strain PFK27, active compounds read low) was 0.839 (inactive). For the same compound, the normalized growth (locus YOR061W, strain CKA2, active compounds read low) was 0.857 (inactive), the normalized growth (locus YOR119C, strain RIO1, active compounds read low) was 0.867 (inactive) and the normalized growth (locus YOR231W, strain MKK1, active compounds read low) was 0.837 (inactive). The normalized growth (locus YOR329C, strain SCD5, active compounds read low) was 0.957 (inactive), the normalized growth (locus YPL031C, strain PHO85, active compounds read low) was 0.835 (inactive) and the normalized growth (locus YPL153C, strain RAD53, active compounds read low) was 0.863 (inactive). The normalized growth (locus YPL204W, strain HRR25, active compounds read low) was 0.822 (inactive), the normalized growth (locus YPL209C, strain IPL1, active compounds read low) was 0.96 (inactive) and the normalized growth (locus YPL256C, strain CLN2, active compounds read low) was 0.862 (inactive). The normalized growth (locus YPR025C, strain CCL1, active compounds read low) was 0.952 (inactive), the normalized growth (locus YPR106W, strain ISR1, active compounds read low) was 0.944 (inactive) and the normalized growth (locus YPR111W, strain DBF20, active compounds read low) was 0.942 (inactive). The normalized growth (strain NNK1, active compounds read low) was 0.96 (inactive) and the normalized growth (strain TSCII, active compounds read low) was 0.965 (inactive).
